# High-throughput results: PubChem BioAssay, several laboratories
# Shn3 inh set2: reduces Shn3 3'UTR luciferase signal in osteoblasts; Clone20 osteoblast Shn3 3'UTR firefly luciferase, 24 h; 0.52% of 360,000 active; inhibition, % at 12.5 µM; AID 588674;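 active = mean inhibition of at least 75% with every replicate also reaching 75%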;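 also: 0% = median of neutral control wells and 100% = pilot-screen positive control compound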
# 697 NFkB inh: lowers PMA/ionomycin-induced NF-kB signal in 697 B cells. 697 B-cell NF-kB luciferase reporter, 16 h. inhibition, % at 4 µM. 0.33% of 330,000 active. AID 435022; in the data active = inhibition above about 35%
# Jurkat NFkB inh: lowers PMA/ionomycin-induced NF-kB signal in Jurkat cells; PMA/ionomycin-induced NF-kB luciferase reporter, luminescence; inhibition, % at 4 µM; 0.53% of 330,000 active; AID 435003; in the data active = inhibition above about 50%
# Beta apoptosis: beta cell apoptosis inhibition | INS-1E cytokine-induced death, ATP luminescence, 48 h; percent of positive-control rescue, neutral wells zero | protection from apoptosis, % (concentration not given with the values) | 0.8% of 300,000 active;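 active = Every replicate reaches about 75%, or at least half do and their mean reaches it too, limit read from the data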;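 also: 0% = cytokine-treated negative control wells and 100% = positive control rescue; higher means more ATP so stronger rescue from cytokine killing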
# Calb FLC: C. albicans growth modulation with fluconazole. C. albicans CaCi-2 (fluconazole-resistant clinical isolate) + fluconazole, Alamar Blue growth, 48 h. growth inhibition, % (concentration not given with the values). 0.57% of 300,000 active;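 active = growth inhibition above about 58% in most replicates, limit read from the data, passing the limit was not always enough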;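 also: all wells also contain fluconazole at 8 µg/ml as a sub-toxic cotreatment; 0% = median of DMSO wells and 100% = median of geldanamycin control wells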
# * hit, by the source's call; ? = inconclusive; · = no result given. The list is not random: actives were taken first. Their share in the collection is about 2%.
SMILES,Shn3 inh set2,697 NFkB inh,Jurkat NFkB inh,Beta apoptosis,Calb FLC
Cc1ccc(CNC(=O)c2ccc3c(=O)c(O)c(-c4ccc(C)cc4)[nH]c3c2)cc1,87*,-14,39,30,-10
Cc1cc2oc(=O)cc(Cn3ncc(Cl)c(Cl)c3=O)c2cc1Cl,97*,-7,28,110*,18
Cc1ccc(S(=O)(=O)Nc2ccc3cn[nH]c3c2)c(C)c1,16,-1,2,1,·
O=C(NC(=S)NCc1cccnc1)c1ccc([N+](=O)[O-])cc1,-29,21,-13,-6,-4
O=C(NCC(c1ccco1)N1CCc2ccccc2C1)c1ccc(Cl)c([N+](=O)[O-])c1 (configuration not stated),1,16,-3,-7,0
COc1cc(SC)ccc1C(=O)Nc1ncc(C)s1,41,-134,-67,-1,58
O=C(Nc1cccc(F)c1)c1c(O)c2ccccc2[nH]c1=O,-97,-107,-65,2,12
CC1(C)CC(NC(=O)c2ccc(Br)o2)CC(C)(C)N1,-44,9,-8,-7,-4
O=C(Nc1ccncc1)c1ccc2ncsc2c1,5,-84,-1,11,2
CC(C)C(=O)NC(c1cccc([N+](=O)[O-])c1)c1ccc2cccnc2c1O (configuration not stated),89*,-32,35,·,6
COc1ccccc1/C=C1\SC(=S)N(NS(=O)(=O)c2ccccc2)C1=O,0,4,-12,-5,91*
O=C(Nc1ccc(Cl)cc1)Nc1ccc(N2CCCC2)c(S(=O)(=O)Nc2ccccc2Cl)c1,97*,-37,-12,87*,-2
O=[N+]([O-])c1ccc(-[n+]2nc(-c3ccccc3)nn2-c2ccccc2)cc1,22,13,16,1,-6
Cc1cc(C)c2nc(NNC(=O)c3ccc(S(=O)(=O)N4CCc5ccccc5C4)cc3)sc2c1,93*,-19,8,87*,0
CC(=S)/C=C1\Sc2ccccc2N1C,22,12,-4,13,117*
CC(Oc1cccnc1[N+](=O)[O-])C(=O)Nc1ccc(Cl)cn1 (configuration not stated),3,6,7,-4,·
FC(F)(F)c1nc2ccccc2n2c(-c3ccc(Cl)cc3)nnc12,-2,-11,34,101*,-5
Cc1ccc(CNC(=O)Cn2cnc3c(NC(=O)OCc4ccccc4)ncnc32)o1,-16,1,-10,-2,·
Cc1ccccc1NS(=O)(=O)c1ccc(C(=O)NCC(C)(C)N2CCOCC2)cc1,43,-14,21,2,6
CSCCC(NC(=O)c1ccco1)C(=O)NCC(C)(C)N1CCOCC1 (configuration not stated),-22,21,2,-9,·
Cn1c(SCC(=O)Nc2ccc(NC(=O)c3ccccc3)cc2)nnc1-c1ccncc1,-8,-10,-11,-4,-5
Cc1nn(-c2ccccc2)c(C)c1C(=O)OCC(O)=C(C#N)c1nc2ccccc2[nH]1,-7,·,·,·,·
CCCCCc1cc(=O)oc2c(C(CCN3CCCC(C)C3)c3cc(OC)c(OC)c(OC)c3)c(OC)cc(OC)c12 (configuration not stated),39,6,24,110*,-5
N=c1n(Cc2ccccc2)c2ccccc2n1CC(O)COc1ccc(Cl)cc1Cl (configuration not stated),92*,-13,40,·,?
Cc1ccc(NC(=O)c2ccc(Cl)c(N3C(=O)C=CC3=O)c2)cc1,92*,-51,-24,-6,-6
SMILES,Shn3 inh set2,697 NFkB inh,Jurkat NFkB inh,Beta apoptosis,Calb FLC
CC(=O)NC(c1ccco1)c1cc(Cl)c2ccccc2c1O (configuration not stated),-14,-5,-3,-5,·
COc1cccc(C(C(=O)NC2CCCC2)N(C(=O)c2ccco2)c2ccc(-n3cnnn3)c(C)c2)c1OC (configuration not stated),15,21,-10,0,92*
COc1cccc2c1C(=O)c1c(O)c3c(c(O)c1C2=O)CC(O)(C(=O)CO)CC3OC1CC(N(C)C)C(O)C(C)O1 (configuration not stated),97*,·,·,·,·
O=C(CC[C@H]1O[C@@H](n2cnc3c(NC(=O)c4ccccc4)ncnc32)[C@H](O)[C@@H]1O)NCC1CCN(Cc2ccccc2)CC1,-23,·,·,·,·
CCOc1ccc(C(=O)c2cc([N+](=O)[O-])ccc2N2CCOCC2)cc1,4,·,·,79*,-11
CC(C)OCCCNC(=S)N1CCC(C(=O)c2ccc(Cl)cc2)CC1,-2,-42,-45,102*,-5
OC[C@H]1O[C@@H](Oc2ccc(O)cc2)[C@H](O)[C@@H](O)[C@@H]1O,88*,·,·,·,·
Cc1noc2ncnc(Sc3ccc(Br)cc3)c12,44,0,14,-38,108*
Cc1c(C(=O)NCCC#N)sc(=O)n1Cc1ccc(C(=O)N(C)C)cc1,15,·,·,·,·
FC(F)(F)COc1nc(OCC(F)(F)F)nc(N2CCN(c3ccccc3)CC2)n1,11,11,29,5,88*
Cc1ccc(-c2cn(-c3ccc(OC(F)F)cc3)c3[n+]2CCCCC3)cc1,88*,-43,18,100*,?
CCc1cc(C(=O)N2CCN(c3ccccn3)CC2)sc1C,-8,5,3,-6,-2
CCc1nnc(NC(=O)CN2CCN(c3nc(-c4ccccc4)cs3)CC2)s1,-3,15,8,3,90*
CCOC(=O)C1CCN(C(=O)c2sc3nc(C)nc(N4CCC(C)CC4)c3c2C)CC1,88*,-7,-5,-6,17
Cc1nc(C)c(C(=O)NCc2ccc(Cl)cc2)o1,-21,-4,4,-4,6
CSc1nc(N2CCN(Cc3ccc4c(c3)OCO4)CC2)c2ccccc2n1,86*,-12,-11,3,-9
CCn1c(=O)n(CC)c2cc(NC(=O)C(C)c3ccccc3)c(Br)cc21 (configuration not stated),4,6,-14,·,-3
COc1ccc(C=NNc2nc3ccccc3s2)cc1,33,·,·,·,·
O=C(OCc1ccccc1)c1ccc(NCc2cc(O)ccc2O)cc1,99*,·,·,·,·
Cc1ccc(Cl)cc1NC(=O)c1cc2ccccc2cc1O,73,-14,13,104*,3
Cc1cccc(NC2=NC(=S)N(c3cccc(C(=O)O)c3)C23CCCCC3)c1,-36,10,-2,-8,104*
Nc1nc(-c2ccccn2)nc(N)c1Cc1ccc(Cl)cc1Cl,81,5,-16,96*,24
Cc1c(CCOC(=O)C23CC4CC(CC(C)(C4)C2)C3)sc[n+]1Cc1ccccc1,29,-17,3,34,101*
COc1ccc(CCn2c(C)cc3c(c2=O)C(c2ccc4c(c2)OCO4)C(C#N)=C(N)O3)cc1OC (configuration not stated),20,16,-7,3,109*
Cc1ccc2[nH]c3c(N4CCN(Cc5ccccc5)CC4)ncnc3c2c1,90*,22,15,69,61
CCc1cccc(OCC(=O)Nc2ccc(C)c(S(=O)(=O)N3CCCCCC3)c2)c1,66,-28,4,-10,-1
COc1ccc(OC)c(NC(=O)NNS(=O)(=O)c2ccc(C)cc2C)c1,-23,17,-8,-8,-10
